# In all, about 4,100 compounds went through this assay and about 1,600 (39%) were called active. About 25% were inconclusive and are not listed. The list shows a part of the results. Unmarked numbers belong to inactive results. Calls come from the whole dose curve; as a rule, active = well fitted inhibition curve with a large enough effect; inconclusive = small, poorly fitted or top-dose-only effect; inactive = no such curve, though single readings can be large or run the other way.
# Assay: qHTS Validation assay for Inhibitors of Plasmodium falciparum Dd2 growth in vitro; note: nearly all actives have a fitted effect of over 70% in size
# Conditions: P. falciparum Dd2 in RBCs, SYBR Green growth, 72 h; series mostly up to 28.7 µM; activity change, negative = inhibition: at the top concentration
# Outline: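 P. falciparum Dd2-infected red blood cells (2.5% hematocrit, 0.3% parasitemia) grown 72 h at 37 °C under 5% O2 with compounds in a titration, 29 uM to 0.5 nM final. Growth read as SYBR Green-1 fluorescence after ~16 h lysis; artesunate 300 nM as positive control.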
# % is set by controls: 0 for no effect and ±100 for the full control effect; potency is the fitted concentration of half-maximal effect.
SMILES,"activity change, negative = inhibition",Potency
C=CCCC(=O)Nc1nc(C)c(-c2csc(Nc3ccc(Cl)cc3)n2)s1,-14.8%,–
COc1ccc(-c2ccc3ncc(Nc4ccncc4)n3n2)cc1OC,–,4.85 µM (active)
CCOC(=O)Cn1c2c(c(=N)c3c1CCC3)CCC2,-10.2%,–
CC(C)=NOC(=O)c1c(C)noc1-c1snnc1C,–,6.68 µM (active)
COCCN1C(=O)c2ccccc2C(C(=O)Nc2nc3ccccc3[nH]2)C12CCCC2 (centres undefined),–,4.22 µM (active)
CC1Cc2nc(SCC(=O)Nc3ccc4c(c3)OCO4)n(-c3ccc(F)cc3)c(=O)c2S1 (centres undefined),–,2.99 µM (active)
Cn1nc(-c2nncn2Cc2ccccc2)c2c1CCN(C(=O)c1[nH]nc3c1COc1ccccc1-3)C2,-14.9%,–
CC1(C)[C@H]2CC[C@@H](CNC(=O)c3cccc4[nH]ccc34)[C@@H]1C2,44.5% [at 43.1 µM],–
COC(=O)c1ccc(Nc2ncnc3c2nc2n3CCCC2)cc1,-21.5%,–
CCN(CC)c1ccc(-n2nc3cc(C)c(NC(=O)c4ccccc4F)cc3n2)cc1,-28.1%,–
CCOC(=O)c1c(N)sc2c1CCN(Cc1ccccc1)C2,–,5.31 µM (active)
NS(=O)(=O)c1ccc(N/N=C/c2cn(-c3ccccc3)nc2-c2cccs2)cc1,–,0.335 µM (active)
COCCN(CC1CCCO1)c1nc(CCN)nc2ccccc12 (centres undefined),52.7%,–
CCOc1ccc(-n2nc3cc(C)c(NC(=O)c4cc(OCC)c(OCC)c(OCC)c4)cc3n2)cc1,57.9%,–
Cc1cc(C)n(CC(=O)N2C[C@@H](COc3ccccc3)[C@H](C(N)=O)C2)n1,15.8%,–
O=C(NC1CCN(c2cc(-c3ccc(Cl)cc3)[nH]n2)C1)c1ccccc1 (centres undefined),8.13%,–
C=C(C)COc1ccc(-c2ncnc(C(F)(F)F)c2-c2ccccc2)c(O)c1,–,2.37 µM (active)
C/C(=N\Nc1ncnc2sc(C)c(C)c12)c1ccccn1,–,1.33 µM (active)
COc1ccc(CNC(=O)Cn2c(SCC(=O)N(C)c3ccccc3)nc3ccccc32)cc1,21.9%,–
O=C(NCc1ccccc1F)C1CCN(C(=O)c2ncn3c2COC(c2ccc(F)cc2)C3)CC1 (centres undefined),14.3%,–
COC(=O)c1ccc(NC(=O)Nc2cccc(F)c2)cc1,-29.7%,–
COc1ccccc1S(=O)(=O)Cc1ccc(C(=O)NCc2cccs2)o1,5.1%,–
Cc1ccc2sc(N3CCN(C(=O)c4ccc([N+](=O)[O-])o4)CC3)nc2c1C,–,5.31 µM (active)

SMILES,"activity change, negative = inhibition",Potency
Cc1cn2nc(-c3nc(C4CCCN(C(=O)c5cccs5)C4)no3)cc2c(=O)[nH]1 (centres undefined),-8.72%,–
CCN1c2cc(C(=O)Nc3ccc4c(c3)CCC4)ccc2C(=O)N2CCCCC21 (centres undefined),-10%,–
CC1CN(C(=O)Nc2ccc(C(=O)NCCc3ccccc3)cc2)c2ccccc2S1 (centres undefined),-0.366%,–
O=C([C@@H]1C[C@H](F)CN1C(=O)Nc1cccc(Cl)c1)N1CCCCC1,9.66%,–
O[C@H]1CC[C@@H](Cc2cc(-c3ccc(F)cc3)on2)O[C@@H]1CNC1CCCCC1,–,2.43 µM (active)
O=C1C(c2ccc(C(F)(F)F)cc2)=C(Nc2ccc(Cl)cc2)c2ccccc21,–,1.5 µM (active)
CCOc1ccccc1C(=O)N1CCN(c2cc(-c3ccc(OC)cc3)[nH]n2)CC1,-19.4%,–
COc1ccc2[nH]c(C[C@@H]3C[C@@H](C(C)C)[C@H](CNCc4ccccc4O)C=C3C)nc2n1,–,0.243 µM (active)
O=C(CN1CCC(n2nnc3cc(F)ccc32)CC1)Nc1ccccc1N1CCOCC1,–,5.31 µM (active)
O=C(NCCN1CCCC1)C1CN(S(=O)(=O)c2cccs2)CC12CCCCC2 (centres undefined),–,13.3 µM (active)
OC(Cc1ccncc1)(c1ccccc1)c1ccccc1,-3.46%,–
Cc1ccc(C(=O)N2CCCCCCNC(=O)[C@@H]3CCC[C@@H]32)s1,10.4%,–
O=C(c1ccc2ncccc2c1)N1CCc2c(nc3cc[nH]n3c2=O)C1,8.27%,–
COc1cc2nc(SCc3ccc(F)cc3)n3nc(CCn4c(C)nc5ccccc54)nc3c2cc1OC,–,2.99 µM (active)
Cc1ccc(C(=O)c2cc(C)sc2NC(=O)CN2CCN(C(=O)c3ccco3)CC2)cc1,–,7.5 µM (active)
CCOc1ccccc1NC(=O)C1CCN(S(=O)(=O)c2c(C)noc2/C=C/c2ccco2)CC1,–,15 µM (active)
COc1ccc(CCNC(=O)CCn2c(=O)c3ccccc3n(Cc3cc(C)ccc3C)c2=O)cc1OC,10.4%,–
CN1CC2(CCN(S(=O)(=O)c3ccc(C#N)cc3)CC2)CC1C(=O)N1CCOCC1 (centres undefined),1.39%,–
Cc1ccc(C(=O)NN2C(=O)C3C4C=CC(C4)[C@@H]3C2=O)cc1 (some centres undefined),68.1%,–
COc1ccccc1Cc1nc2ccccc2nc1SCC(=O)NCc1ccccc1Cl,–,2.11 µM (active)
Clc1ccc(NNc2ccnc3cc(Cl)ccc23)cc1,–,1.5 µM (active)
Cc1cccc(OCCSc2nc3ccc(NC(=O)c4cccs4)cc3s2)c1,–,9.44 µM (active)
Cc1ccc(C(=O)N/N=C/c2ccc([N+](=O)[O-])s2)cc1,–,5.96 µM (active)

SMILES,"activity change, negative = inhibition",Potency
COc1cccc(C(=O)Nc2cccc(-c3cn4c(C)csc4n3)c2)c1OC,9.23%,–
CCc1ccc(CNC(=O)c2ccc(-c3nc(CSc4ccc(C)cc4)c(C)o3)cc2)cc1,30.9%,–
Cc1cccc(CC(=O)N2CCC3(CC2)CC(O)CCO3)c1 (centres undefined),22.4%,–
c1ccc(CCNc2nc(-c3ccccn3)cs2)cc1,–,7.5 µM (active)
COc1ccc(NC2=C(c3ccc(OC)cc3)C(=O)c3ccccc32)cc1,–,5.96 µM (active)
COCCCNC(=O)c1ccc2c(c1)CC(=O)N2Cc1ccccc1,1.11%,–
CSCc1noc(Cc2c(C)nn(-c3ccccc3)c2C)n1,35%,–
COc1ccc([C@@H]2CN(C(=O)CCc3c(C)noc3C)C[C@H]2N(C)C)cc1,4.96%,–
O=C(Nc1nc2ccccc2n1Cc1ccccc1)c1ccc(COc2ccccc2[N+](=O)[O-])o1,–,16.8 µM (active)
OC(CNCc1cccc(Cl)c1)c1ccccc1 (centres undefined),–,4.73 µM (active)
Fc1cc(F)cc(Cc2nc3nccc(-c4cccs4)n3n2)c1,-9.69%,–
O=C(Nc1ccc(S(=O)(=O)N2CCOCC2)cc1)c1cc(-c2cc(Cl)ccc2O)n[nH]1,–,2.66 µM (active)
CCOc1cc(C(=O)N2CCC(CC3CC(c4cccc(Br)c4)=NO3)(C(=O)NCC3CCCCC3)CC2)cc(OCC)c1OCC (centres undefined),–,1.68 µM (active)
Cc1cccc(NC(=O)Cn2cnc(S(=O)(=O)N3CCCC3)c2)c1C,-9.65%,–
Cc1csc2nc(COc3ccc(NC(=O)COc4ccccc4F)cc3)cc(=O)n12,7.07%,–
Cc1ccc(C)c(OC(=O)CSc2nnc(-c3cccs3)o2)c1,13%,–
CC(C)c1nc2c(c(-c3ccc(O)cc3)n1)CCN(CC1CCCCC1)CC2,–,4.73 µM (active)
CCc1nc2c(c(-c3ccc(O)cc3)n1)CCN(Cc1ccccc1C(F)(F)F)CC2,–,2.99 µM (active)
Cc1nc(-c2ccccn2)nc(N(C)c2ccccc2)c1Cl,–,5.31 µM (active)
CC(C)(C)OC(=O)N1CCC(CC2CC(c3ccccc3)=NO2)(C(=O)NCc2ccccc2)CC1 (centres undefined),–,2.66 µM (active)
CCOc1ccccc1C(=O)N1CCN(C2CCN(C)C2=O)CC1 (centres undefined),31.5%,–
Cc1ccc(CNC(=O)N2CCCCCNC(=O)CC2c2ccccc2)cc1 (centres undefined),0%,–
Cc1ccc(-c2cc(C(F)F)n3ncc(C(=O)N4CCCCC4c4cccnc4)c3n2)cc1 (centres undefined),–,2.37 µM (active)

SMILES,"activity change, negative = inhibition",Potency
Cc1nc2cc(N3CCCC(C(=O)NCCN4CCCCCC4)C3)cnc2nc1C (centres undefined),-6.29%,–
COc1ccc(Cn2c(=O)c3cccnc3n(CC(=O)Nc3ccc(C)c(F)c3)c2=O)cc1,17.6%,–
Cc1nn(-c2ccccc2)c2c1C(O)n1c(nc3ccccc31)S2 (centres undefined),–,5.31 µM (active)
COc1ccc(NC(=O)c2ccc3c(c2)N(C)C2CCCCN2C3=O)cc1 (centres undefined),11.3%,–
COc1cc(OC)c(NC(=O)Cn2c(C)cc3nc4n(c(=O)c32)CCCCC4)cc1Cl,-29.8%,–
CCN(CC)CCNC(=O)c1c(O)c2cccc3c2n(c1=O)CCC3,–,10.6 µM (active)
Oc1ccccc1CN[C@H]1[C@H](O)[C@@H](N2CCC(Cc3ccccc3)CC2)[C@@H]2OC[C@H]1O2,–,3.44 µM (active)
CCOc1ccc(C2C(C(=O)Nc3ccccc3)=C(C)N=c3s/c(=C/c4cccc(OCC(=O)O)c4)c(=O)n32)cc1 (centres undefined),–,5.31 µM (active)
O=C(Nc1cccc(C(F)(F)F)c1)O[C@@H]1CO[C@H]2[C@@H]1OC[C@@H]2NS(=O)(=O)c1cccs1,12.6%,–
Cc1c(C#N)c2ccccc2n1CCOc1ccccc1F,–,1.68 µM (active)
CCOc1ccc(OCC)c(NC(=O)c2nnn(CC(=O)Nc3cc(Cl)ccc3OC)c2N)c1,35%,–
COc1ccc2cc1Nc1ccc(cc1)C[C@H](NCc1ccc(C)o1)C(=O)N(C)[C@H](C(=O)NCCC(C)C)C2,–,5.96 µM (active)
Cc1cc(C)c2oc(=O)cc(CN3CCCCC3)c2c1,–,13.3 µM (active)
Fc1cccc(NC(=S)NNc2c3ccccc3nc3ccccc23)c1,–,15 µM (active)
Cc1ccc2[nH]c(C(=O)Nc3ccc(F)cc3)cc2c1,33.2%,–
CCC(=O)N(C1CCOCC1)C1CCN(Cc2cccc(Cl)c2)CC1,9.38%,–
COc1cnc(-c2ccccn2)nc1NC(C)C,–,5.31 µM (active)
COc1ccc(-c2cc(C(=O)O)n(Cc3ccccc3)n2)cc1,16.6%,–
CC(=O)N1CCc2cc(S(=O)(=O)CCC(=O)N3CCC(CCOc4ccccc4)C3)ccc21 (centres undefined),-21.9%,–
CCc1noc(-c2cccn3c(CNC(=O)c4ccccc4F)nnc23)n1,0%,–
